Data as given in PMC9838217, “Structure of SALL4 zinc finger domain reveals link between AT-rich DNA binding and Okihiro syndrome”.
Where a chain is given by its changes, count along the chain named.

Columns and labels:
Assay in all cases: HT-SELEX; high values mean tight binding
Settings in all cases: protein: recombinant; vector His6-GST; dsDNA, one strand shown
SALL4 ZFC4 WT (HT-SELEX) = target: T1, SALL4 ZFC4 WT (HT-SELEX) (Mus musculus, UniProt Q8BX22 870-940)
T1 sequence: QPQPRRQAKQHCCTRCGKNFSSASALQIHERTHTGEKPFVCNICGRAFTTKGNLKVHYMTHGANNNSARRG
Outline: (§1)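 Each canonical k-mer's binding signal is its read fraction expressed as fold change over the initial random library. Reads came from MiSeq sequencing, scanned for 6-mers, after up to 6 triplicate cycles in which purified recombinant mouse SALL4 zinc finger cluster 4 (residues 870–940, 1 µg) bound library DNA (1.5 µg first cycle, 200 ng later) in 100 µl of 10 mM Tris–HCl pH 7.5, 50 mM NaCl, poly(dI-dC), DTT for 10 min at room temperature. Complexes were then Ni2+ bead-captured, washed, PCR-amplified and reselected.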

[1] = target: T2, SALL4 ZFC4 R900W (HT-SELEX) (Mus musculus, UniProt Q8BX22 870-940, R900W)
T2 sequence: T1 sequence with R31W
Outline: as §1

[2] = target: T3, SALL4 ZFC4 G921D (HT-SELEX) (Mus musculus, UniProt Q8BX22 870-940, G921D)
T3 sequence: T1 sequence with G52D
Outline: as §1

Row | Sequence | binding signal (SALL4 ZFC4 WT (HT-SELEX)) | binding signal [1] | binding signal [2]
1 | AACTCT | 1.39 ± 0.0293 fold-change vs cycle 0 | 1.52 ± 0.0171 fold-change vs cycle 0 | 1.47 ± 0.0843 fold-change vs cycle 0
2 | AACCAC | 0.74 ± 0.0275 fold-change vs cycle 0 | 0.83 ± 0.0479 fold-change vs cycle 0 | 0.879 ± 0.0101 fold-change vs cycle 0
3 | CTTAAA | 1.73 ± 0.0848 fold-change vs cycle 0 | 1.87 ± 0.112 fold-change vs cycle 0 | 1.65 ± 0.165 fold-change vs cycle 0
4 | ACCTAT | 1.37 ± 0.0376 fold-change vs cycle 0 | 1.45 ± 0.0775 fold-change vs cycle 0 | 1.43 ± 0.0809 fold-change vs cycle 0
5 | AGATAG | 1.35 ± 0.0403 fold-change vs cycle 0 | 1.5 ± 0.0704 fold-change vs cycle 0 | 1.43 ± 0.117 fold-change vs cycle 0
6 | GGGGGA | 0.31 ± 0.0219 fold-change vs cycle 0 | 0.349 ± 0.0327 fold-change vs cycle 0 | 0.439 ± 0.0654 fold-change vs cycle 0
7 | CCTAGG | 0.46 ± 0.0474 fold-change vs cycle 0 | 0.588 ± 0.0412 fold-change vs cycle 0 | 0.669 ± 0.0278 fold-change vs cycle 0
8 | AACTGC | 0.6 ± 0.0299 fold-change vs cycle 0 | 0.647 ± 0.0277 fold-change vs cycle 0 | 0.741 ± 0.0348 fold-change vs cycle 0
9 | CCAGAG | 0.463 ± 0.0303 fold-change vs cycle 0 | 0.544 ± 0.0428 fold-change vs cycle 0 | 0.625 ± 0.0553 fold-change vs cycle 0
10 | AGTTTG | 1.14 ± 0.0447 fold-change vs cycle 0 | 1.23 ± 0.039 fold-change vs cycle 0 | 1.22 ± 0.0352 fold-change vs cycle 0
11 | ACACGA | 0.663 ± 0.0255 fold-change vs cycle 0 | 0.777 ± 0.0248 fold-change vs cycle 0 | 0.869 ± 0.0214 fold-change vs cycle 0
12 | ACCTGC | 0.368 ± 0.0272 fold-change vs cycle 0 | 0.391 ± 0.01 fold-change vs cycle 0 | 0.516 ± 0.075 fold-change vs cycle 0
13 | GTTCAA | 1.2 ± 0.0638 fold-change vs cycle 0 | 1.34 ± 0.0679 fold-change vs cycle 0 | 1.3 ± 0.0535 fold-change vs cycle 0
14 | ATCCCA | 0.89 ± 0.0366 fold-change vs cycle 0 | 0.976 ± 0.0258 fold-change vs cycle 0 | 0.979 ± 0.0303 fold-change vs cycle 0
15 | ACAGAG | 0.763 ± 0.0507 fold-change vs cycle 0 | 0.916 ± 0.013 fold-change vs cycle 0 | 0.96 ± 0.0385 fold-change vs cycle 0
16 | ACCAGT | 0.8 ± 0.0267 fold-change vs cycle 0 | 0.969 ± 0.0358 fold-change vs cycle 0 | 0.994 ± 0.0294 fold-change vs cycle 0
17 | CCCTGA | 0.494 ± 0.0131 fold-change vs cycle 0 | 0.574 ± 0.0156 fold-change vs cycle 0 | 0.665 ± 0.0261 fold-change vs cycle 0
18 | GTTAAA | 1.66 ± 0.0709 fold-change vs cycle 0 | 1.8 ± 0.123 fold-change vs cycle 0 | 1.61 ± 0.154 fold-change vs cycle 0
19 | AGAGGA | 0.933 ± 0.0495 fold-change vs cycle 0 | 1.09 ± 0.0506 fold-change vs cycle 0 | 1.07 ± 0.0639 fold-change vs cycle 0
20 | TGTGAA | 1.23 ± 0.0362 fold-change vs cycle 0 | 1.38 ± 0.0419 fold-change vs cycle 0 | 1.29 ± 0.0621 fold-change vs cycle 0

Row | Sequence | binding signal (SALL4 ZFC4 WT (HT-SELEX)) | binding signal [1] | binding signal [2]
21 | AGGGCA | 0.305 ± 0.031 fold-change vs cycle 0 | 0.354 ± 0.00942 fold-change vs cycle 0 | 0.51 ± 0.0852 fold-change vs cycle 0
22 | CGTTAA | 1.13 ± 0.0737 fold-change vs cycle 0 | 1.25 ± 0.0783 fold-change vs cycle 0 | 1.17 ± 0.0825 fold-change vs cycle 0
23 | AATATC | 2.49 ± 0.203 fold-change vs cycle 0 | 1.88 ± 0.0733 fold-change vs cycle 0 | 1.75 ± 0.14 fold-change vs cycle 0
24 | CAGACG | 0.352 ± 0.0274 fold-change vs cycle 0 | 0.442 ± 0.0268 fold-change vs cycle 0 | 0.571 ± 0.085 fold-change vs cycle 0
25 | AAAGAG | 1.26 ± 0.0407 fold-change vs cycle 0 | 1.46 ± 0.0773 fold-change vs cycle 0 | 1.33 ± 0.0951 fold-change vs cycle 0
26 | GCTACC | 0.35 ± 0.0217 fold-change vs cycle 0 | 0.419 ± 0.0155 fold-change vs cycle 0 | 0.543 ± 0.0413 fold-change vs cycle 0
27 | CGGATA | 0.674 ± 0.0155 fold-change vs cycle 0 | 0.747 ± 0.0235 fold-change vs cycle 0 | 0.823 ± 0.043 fold-change vs cycle 0
28 | AATAGC | 1 ± 0.0454 fold-change vs cycle 0 | 1.07 ± 0.0474 fold-change vs cycle 0 | 1.11 ± 0.00486 fold-change vs cycle 0
29 | AAACGC | 0.392 ± 0.00979 fold-change vs cycle 0 | 0.449 ± 0.0166 fold-change vs cycle 0 | 0.58 ± 0.0501 fold-change vs cycle 0
30 | TGATCA | 1.35 ± 0.0953 fold-change vs cycle 0 | 1.5 ± 0.0834 fold-change vs cycle 0 | 1.47 ± 0.128 fold-change vs cycle 0
31 | AGGTTC | 0.828 ± 0.0497 fold-change vs cycle 0 | 0.972 ± 0.0561 fold-change vs cycle 0 | 1.02 ± 0.0282 fold-change vs cycle 0
32 | TTCAAA | 1.81 ± 0.113 fold-change vs cycle 0 | 1.83 ± 0.0928 fold-change vs cycle 0 | 1.66 ± 0.161 fold-change vs cycle 0
33 | TGAGAA | 1.37 ± 0.0413 fold-change vs cycle 0 | 1.49 ± 0.0497 fold-change vs cycle 0 | 1.38 ± 0.0987 fold-change vs cycle 0
34 | CTGTAC | 0.751 ± 0.0338 fold-change vs cycle 0 | 0.874 ± 0.0496 fold-change vs cycle 0 | 0.911 ± 0.0674 fold-change vs cycle 0
35 | ACGTAA | 1.19 ± 0.0733 fold-change vs cycle 0 | 1.3 ± 0.0477 fold-change vs cycle 0 | 1.21 ± 0.0842 fold-change vs cycle 0
36 | TACGTA | 1.26 ± 0.0297 fold-change vs cycle 0 | 1.33 ± 0.109 fold-change vs cycle 0 | 1.23 ± 0.0963 fold-change vs cycle 0
37 | AGTGTG | 0.745 ± 0.0331 fold-change vs cycle 0 | 0.85 ± 0.0147 fold-change vs cycle 0 | 0.909 ± 0.0296 fold-change vs cycle 0
38 | CTTATA | 2.43 ± 0.156 fold-change vs cycle 0 | 2.09 ± 0.123 fold-change vs cycle 0 | 1.82 ± 0.197 fold-change vs cycle 0
39 | GAGCAC | 0.415 ± 0.0413 fold-change vs cycle 0 | 0.537 ± 0.0508 fold-change vs cycle 0 | 0.674 ± 0.0417 fold-change vs cycle 0
40 | GGAAAA | 1.11 ± 0.0508 fold-change vs cycle 0 | 1.13 ± 0.0572 fold-change vs cycle 0 | 1.12 ± 0.0269 fold-change vs cycle 0

Row | Sequence | binding signal (SALL4 ZFC4 WT (HT-SELEX)) | binding signal [1] | binding signal [2]
41 | AACTTG | 1.21 ± 0.0551 fold-change vs cycle 0 | 1.34 ± 0.0813 fold-change vs cycle 0 | 1.29 ± 0.0625 fold-change vs cycle 0
42 | ACCACA | 0.701 ± 0.0312 fold-change vs cycle 0 | 0.793 ± 0.0317 fold-change vs cycle 0 | 0.841 ± 0.0188 fold-change vs cycle 0
43 | CTGTGA | 0.75 ± 0.0215 fold-change vs cycle 0 | 0.869 ± 0.0352 fold-change vs cycle 0 | 0.91 ± 0.0154 fold-change vs cycle 0
44 | ACTGCA | 0.647 ± 0.0528 fold-change vs cycle 0 | 0.7299 ± 0.00625 fold-change vs cycle 0 | 0.797 ± 0.0181 fold-change vs cycle 0
45 | AACTAA | 2.02 ± 0.0351 fold-change vs cycle 0 | 2.07 ± 0.133 fold-change vs cycle 0 | 1.82 ± 0.176 fold-change vs cycle 0
46 | CAAGAG | 0.839 ± 0.0412 fold-change vs cycle 0 | 1.03 ± 0.0313 fold-change vs cycle 0 | 1.015 ± 0.00973 fold-change vs cycle 0
47 | ACAGCT | 0.616 ± 0.0411 fold-change vs cycle 0 | 0.714 ± 0.0328 fold-change vs cycle 0 | 0.811 ± 0.0395 fold-change vs cycle 0
48 | CGGTTC | 0.342 ± 0.0141 fold-change vs cycle 0 | 0.423 ± 0.038 fold-change vs cycle 0 | 0.53 ± 0.0844 fold-change vs cycle 0
49 | GATGAC | 0.865 ± 0.0236 fold-change vs cycle 0 | 0.962 ± 0.0544 fold-change vs cycle 0 | 1.01 ± 0.0406 fold-change vs cycle 0
50 | GTTGCA | 0.582 ± 0.0571 fold-change vs cycle 0 | 0.661 ± 0.0273 fold-change vs cycle 0 | 0.75 ± 0.0252 fold-change vs cycle 0
51 | ACTAGC | 0.648 ± 0.0227 fold-change vs cycle 0 | 0.764 ± 0.0235 fold-change vs cycle 0 | 0.825 ± 0.0195 fold-change vs cycle 0
52 | AAGACC | 0.72 ± 0.0283 fold-change vs cycle 0 | 0.834 ± 0.0193 fold-change vs cycle 0 | 0.911 ± 0.0351 fold-change vs cycle 0
53 | ATGTTA | 2.16 ± 0.126 fold-change vs cycle 0 | 2.08 ± 0.106 fold-change vs cycle 0 | 1.83 ± 0.212 fold-change vs cycle 0
54 | CGTTTA | 1.06 ± 0.0285 fold-change vs cycle 0 | 1.15 ± 0.0184 fold-change vs cycle 0 | 1.12 ± 0.0221 fold-change vs cycle 0
55 | CACATC | 0.757 ± 0.0342 fold-change vs cycle 0 | 0.861 ± 0.0321 fold-change vs cycle 0 | 0.929 ± 0.0433 fold-change vs cycle 0
56 | GGATTA | 1.49 ± 0.0733 fold-change vs cycle 0 | 1.47 ± 0.0516 fold-change vs cycle 0 | 1.38 ± 0.0744 fold-change vs cycle 0
57 | TACGCA | 0.51 ± 0.0296 fold-change vs cycle 0 | 0.54 ± 0.0242 fold-change vs cycle 0 | 0.668 ± 0.0555 fold-change vs cycle 0
58 | AAGTCT | 1.259 ± 0.00421 fold-change vs cycle 0 | 1.4 ± 0.0184 fold-change vs cycle 0 | 1.38 ± 0.0691 fold-change vs cycle 0
59 | AATGTC | 1.08 ± 0.0855 fold-change vs cycle 0 | 1.21 ± 0.0715 fold-change vs cycle 0 | 1.22 ± 0.0672 fold-change vs cycle 0
60 | ATACGC | 0.486 ± 0.0113 fold-change vs cycle 0 | 0.531 ± 0.0184 fold-change vs cycle 0 | 0.66 ± 0.0195 fold-change vs cycle 0
